ATXN viability – reduces viability in counter-screen for ATXN expression inhibitors; S2 cells (HEK-293 line with an ATXN2-luciferase reporter) viability, CellTiter-Fluor protease fluorescence, 24 h; Potency, µM (top dose mostly 56.7 µM), hits mostly cytotoxic; actives 0.49% (n = 400,000); AID 651635; further: nearly all actives have a fitted effect of over 40% in size
ATXN2 expr inh – inhibitors of ATXN2 expression | HEK-293 ATXN2-luciferase reporter, luminescence, 24 h | Potency, µM (series often up to 57 µM), actives largely listed as inhibitors | actives 0.72% (n = 360,000) | AID 1745845; further: nearly all actives have a fitted effect of over 55% in size
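ATXN2-luciferase reporter cells (luciferase flanked by upstream and downstream ATXN2 gene portions) were treated 24 h at 37 °C with compounds at up to 57 uM. SteadyGlo luminescence gave expression; GF-AFC fluorescence gave viability.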
DT40 TDP1 no CPT – qHTS for Inhibitors of human tyrosyl-DNA phosphodiesterase 1 (TDP1): qHTS in cells in absence of CPT | DT40 Tdp1-/- hTDP1 cells, no CPT, ATP luminescence, 48 h | Potency, µM (top dose mostly 46.2 µM), actives largely listed as inhibitors | actives 15% (n = 420,000); further: nearly all actives have a fitted effect of over 55% in size
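A cellular qHTS used chicken DT40 cells lacking endogenous Tdp1 but carrying stably transfected human TDP1. Compounds were applied without camptothecin, and cell growth kinetics were judged by ATP-dependent luminescence after ≥48 hr.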
HepG2 tox – HepG2 cytotoxicity, counter-screen for TGF-b inhibitors | HepG2 CAGA-GFP viability, ATP luminescence, 18 h | actives 0.76% (n = 410,000) | AID 588856 | Potency, µM (highest dose often 46.1 µM), usual class: cytotoxic
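CellTiter-Glo luminescence gave cytotoxicity after 18 hours at 37 degrees C. The cells were HepG2 CAGA-GFP in 1% FBS DMEM, stimulated with 500 pg/mL TGF-beta after compound addition. %Activity was normalised to no-cell wells (complete cell-killing) and DMSO (no toxicity), and curves were fitted and classified.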
DT40 TDP1 CPT – growth inhibition of DT40 Tdp1-/-;hTDP1 cells with camptothecin (screen for TDP1 inhibitors); Potency, µM (titrated, usually from 46.2 µM), actives largely listed as inhibitors; chicken DT40 Tdp1-/-;hTDP1 cells + 20 nM CPT, ATP luminescence, 48 h; actives 12% (n = 420,000); further: nearly all actives have a fitted effect of over 55% in size
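Chicken DT40 Tdp1-/- cells complemented with human TDP1, 400 cells/well, exposed to compounds plus 20 nM camptothecin for at least 48 h at 37 C; viability read as ATP content by CellTiter-Glo luminescence.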
TGFb SMAD3 inh – blocks TGF-b signaling. Potency, µM (titrated, usually from 46.1 µM), usual class: inhibitors. HepG2 CAGA-GFP TGF-b/SMAD3 reporter, GFP fluorescence, 18 h; TGF-beta stimulated, 500 pg/mL final. AID 588855. actives 1.2% (n = 410,000); further: nearly all actives have a fitted effect of over 65% in size
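HEPG2 CAGA-GFP, 1000 cells/well; 2 h settle, 37 C; cpd via pin tool; TGF-b 500 pg/mL final; 18 h, 37 C; GFP imaging ex488/em500-530; %Activity normalised to -TGF-b and +DMSO controls; CRC fit, curve class.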
Numbers stand for hits; - = inactive; ? = inconclusive; . = no result shown; [ ] = another dose, or the depositor's remark. The list is not random: actives were taken first. Their share in the collection is about 17%. The call rests on the fitted dose curve; in most records, active means well fitted curve in the direction sought with a large enough effect; inconclusive means small, poorly fitted or top-dose-only effect, or another doubt; inactive means no such curve, though single readings can be large; an effect the other way counts as inactive or inconclusive.

SMILES	ATXN viability	ATXN2 expr inh	DT40 TDP1 no CPT	HepG2 tox	DT40 TDP1 CPT	TGFb SMAD3 inh
O=C(Nc1ccc(Cl)c(Cl)c1)c1ccc(Cl)c(Cl)c1	?	.	5.8µM	-	?	-
CCCCOc1cccc(C(=O)N(Cc2sccc2C)C2CCS(=O)(=O)C2)c1 (stereo not given)	.	.	15µM	-	?	.
CCC1CCCCN1Cc1nc2c(c(=O)n(C)c(=O)n2C)n1Cc1c(F)cccc1Cl (stereo not given)	.	.	?	-	?	-
COc1ccc(C2=NN(C(=O)CSc3nc4ccccc4s3)C(c3ccc(F)cc3)C2)cc1 (stereo not given)	-	-	?	-	21µM	-
Cc1ccc(F)cc1-c1cc(C(=O)NCc2cc(C(F)(F)F)cc(C(F)(F)F)c2)[nH]n1	?	?	?	-	29µM	-
CCc1ccc2[nH]c(=O)c(CN(CCCN3CCOCC3)C(=O)Nc3cccc(Cl)c3)cc2c1	?	-	15µM	-	?	?
COc1ccccc1CN(C)C(=O)c1cc(-c2cc(OC)c(OC)c(OC)c2)nc2ccccc12	?	-	10µM	-	23µM	-
O=C(Nc1ccccc1Cl)C(Cl)C(=O)c1ccccc1 (stereo not given)	-	-[11.3 µM]	13µM	-	15µM	-
CCOc1ccc(CN2C(=O)C(=O)c3cccc(C)c32)cc1OC	.	.	1.6µM	-	?	?
CCC1CCCCN1C(=O)Cn1c(=O)n(-c2ccc(Cl)c(Cl)c2)c(=O)c2c(C)c(C(=O)N(C)C)sc21 (stereo not given)	.	.	-	-	-	-
CCc1nc2sc3c(c2c(=O)n1NC(=O)CCl)CCCC3	-	-	?	-	21µM	-
CCCCN(C)CC(O)Cn1cc(/C=C/C(=O)c2ccc(C)cc2)c2ccccc21 (stereo not given)	.	.	9.2µM	13µM	7.3µM	18µM
O=C(CNc1cccc(S(=O)(=O)N2CCCCC2)c1)Nc1cccc(F)c1	-	-	?	-	-	?
CCOCCn1c(C2CCN(CCc3ccc(C(C)(C)C(=O)O)cc3)CC2)nc2ccccc21	-	-	.	.	.	.
Cc1cccc(-c2cnc(C(O)c3ccc(-c4ccccc4)cc3)[nH]2)c1 (stereo not given)	?	-	23µM	-	23µM	?
CCCc1ccc(C(C)NC(=O)c2cnccn2)cc1 (stereo not given)	?	-	23µM	-	?	?
CN(Cc1ccc(C(C)(C)C)cc1)C(=O)C1CCN(C(=O)Nc2ccccc2)CC1	-	-	23µM	-	?	-
CC12CCC(C/C1=N\N=C1\NC(=O)/C(=C\c3cccc(Br)c3)S1)C2(C)C (stereo not given)	?	?	?	-	?	?
C[C@H]1CN([C@@H](C)CO)C(=O)Cc2cc(NC(=O)CCC(F)(F)F)ccc2O[C@H]1CN(C)Cc1ccc(C(F)(F)F)cc1	.	?	?	-	?	?
COc1ccc(C(NC(=O)C2CCN(CCOc3ccccc3)CC2)c2ccccn2)cc1 (stereo not given)	-	-	-	-	-	-
C=CCSc1nnc(C)n1-c1ccc(Cl)cc1	-	-	-	-	-	-
CC(CCNC(=O)c1ccccc1)(CCNC(=O)c1ccccc1)[N+](=O)[O-]	-	-	-	-	-	-
Clc1cccc(OCCn2cncn2)c1Cl	-	-	-	-	-	-
CCCCCN(C(=O)CCC(=O)OCc1cccc(Br)c1)c1c(N)n(CCCC)c(=O)[nH]c1=O	?	-	15µM	-	?	-
CNc1ncnc2c1ncn2[C@H]1CN(Cc2ccncc2)C[C@@H](CO)O1	-	-	-	-	-	-
Cc1ccc2c(c1)N(C(=O)N1CCC(C(=O)NCCC3=CCCCC3)CC1)CC(C)O2 (stereo not given)	.	.	18µM	-	?	?
COc1ccccc1-c1cc2nc(C)c(CCC(=O)NCCc3ccc(SC)cc3)c(C)n2n1	.	.	21µM	-	?	-
CCc1ccc(OCc2ccccc2C(=O)Nc2ccc3nc(C)cc(N)c3c2)cc1	.	17µM	3.2µM	4µM	5µM	4µM
COc1ccccc1-c1nc(C#N)c(N2CCN(C(c3ccccc3)c3ccccc3)CC2)o1	-	-	23µM	-	16µM	-
